Where “and” joins values, the source holds several entries; their conditions need not be identical. Equal entries are not always repeated. About 83,000 compounds went through this panel and 20% of them were active in at least one assay; those are over-represented in the sample as a whole.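 Values shown are percent growth following 48 h exposure of cells in 96-well plates to a single concentration of compound; below 10 was considered active.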 Calls of active or inactive are those of the source.
How the values were obtained:
Assay in all cases: NCI-60 one-dose screen, 48 h (100 = growth as untreated, 0 = no growth, -100 = all killed)
[1] = test system: SK-MEL-2 melanoma
[2] = test system: EKVX NSCLC; conditions: 10 µM unless noted
[3] = test system: SN12C renal
[4] = test system: UO-31 renal
[5] = test system: TK-10 renal; conditions: 10 µM unless noted
[6] = test system: ACHN renal
[7] = test system: CAKI-1 renal
[8] = test system: A498 renal
[9] = test system: CCRF-CEM leukemia; conditions: 10 µM unless noted
[10] = test system: MOLT-4 leukemia
[11] = test system: SR leukemia; conditions: 10 µM unless noted
[12] = test system: RPMI-8226 leukemia
[13] = test system: OVCAR-8 ovarian; conditions: 10 µM unless noted
[14] = test system: OVCAR-5 ovarian
[15] = test system: OVCAR-4 ovarian; conditions: 10 µM unless noted
[16] = test system: SK-OV-3 ovarian; conditions: 10 µM unless noted
[17] = test system: IGROV1 ovarian
[18] = test system: OVCAR-3 ovarian
[19] = test system: HS 578T breast; conditions: 10 µM unless noted
[20] = test system: NCI/ADR-RES ovarian

Measured: growth

CCN(CC)CCOc1ccc(-c2nc3cc(Cl)ccc3s2)cc1
inactive: [1]; 10 µM unless noted 80.2% | [2] 57.3% | [3]; 10 µM unless noted 36% | [6]; 10 µM unless noted 10.3% | [7]; 10 µM unless noted 11.9% | [13] 40.9% | [15] 58.5% | [16] 59.9%
active: [4]; 10 µM unless noted -46.7% | [5] 8.65% | [8]; 10 µM unless noted -0.459% | [9] 4.45% | [10]; 10 µM unless noted -79.3% | [11] -69.6% | [12]; 10 µM unless noted -12.2% | [14]; 10 µM unless noted -0.127% | [17]; 10 µM unless noted -27.3% | [18]; 10 µM unless noted -4.49% | [19] -29.2% | [20]; 10 µM unless noted -26.1%

CN(C)C(=O)c1ccc(SC(=S)NCc2ccccc2)cc1
inactive: [1]; 10 µM 114% | [2] 69.5% [100 µM] | [3]; 10 µM 103% | [4]; 10 µM 93.2% | [6]; 10 µM 103% | [7]; 10 µM 102% | [7]; 100 µM 11.2% | [8]; 10 µM 114% | [8]; 100 µM 96.1% | [10]; 10 µM 111% | [12]; 10 µM 107% | [14]; 10 µM 113% | [14]; 100 µM 20.1% | [17]; 10 µM 116% | [18]; 10 µM 121% | [18]; 100 µM 46.9% | [20]; 10 µM 111%
active: [1]; 100 µM 4.25% | [3]; 100 µM -15.4% | [4]; 100 µM -67.4% | [5] -4.78% [100 µM] | [6]; 100 µM -56.9% | [9] 0.435% [100 µM] | [10]; 100 µM 3.1% | [11] -36.6% [100 µM] | [12]; 100 µM -27.3% | [17]; 100 µM -28.3% | [20]; 100 µM 2.6%

CCCCCC(CCCCC)C(=O)O
inactive: [1]; 10 µM unless noted 99.2% | [2] 116% | [3]; 10 µM unless noted 98.8% | [4]; 10 µM unless noted 87.6% | [5] 101% | [6]; 10 µM unless noted 109% | [7]; 10 µM unless noted 119% | [8]; 10 µM unless noted 103% | [9] 83.8% | [10]; 10 µM unless noted 96.1% | [11] 99.7% | [12]; 10 µM unless noted 97.3% | [13] 113% | [14]; 10 µM unless noted 110% | [17]; 10 µM unless noted 96.3% | [19] 104% | [20]; 10 µM unless noted 117%

O=C(Nc1ccccc1)Oc1c(Cl)c(Cl)c(Cl)c(Cl)c1Cl
inactive: [1]; 10 µM unless noted 95.6% and 101% | [2] 97.7% and 87.2% | [3]; 10 µM unless noted 99.4% and 92.7% | [4]; 10 µM unless noted 73.9% and 83.2% | [5] 100% | [6]; 10 µM unless noted 99.1% and 93.6% | [7]; 10 µM unless noted 93.1% and 89.7% | [8]; 10 µM unless noted 95.9% and 76.8% | [9] 93.6% and 101% | [10]; 10 µM unless noted 90.8% and 96.1% | [11] 98.2% and 99.2% | [12]; 10 µM unless noted 95.2% | [13] 105% and 98% | [14]; 10 µM unless noted 95.3% and 87.5% | [17]; 10 µM unless noted 95.2% and 96.3% | [18]; 10 µM unless noted 96.9% and 104% | [19] 91.6% | [20]; 10 µM unless noted 103% and 96.6%

NC(=S)N/N=C/c1ccc(Cl)s1
inactive: [1]; 10 µM unless noted 105% | [2] 76.6% | [3]; 10 µM unless noted 101% | [4]; 10 µM unless noted 100% | [5] 105% | [6]; 10 µM unless noted 109% | [7]; 10 µM unless noted 98.1% | [8]; 10 µM unless noted 97.1% | [9] 94.6% | [10]; 10 µM unless noted 99.2% | [11] 95.6% | [12]; 10 µM unless noted 100% | [13] 106% | [15] 109% | [17]; 10 µM unless noted 106% | [19] 103% | [20]; 10 µM unless noted 108%

CN(C)c1ccc(/C=N/N=C(\C#N)[S][Sn]([Cl])([c]2ccccc2)[c]2ccccc2)cc1
active: [4]; 10 µM unless noted -0.649% | [5] -24.1% | [6]; 10 µM unless noted -51% | [9] -20.2% | [10]; 10 µM unless noted 6.2% | [11] 5.61% | [12]; 10 µM unless noted -13.8% | [18]; 10 µM unless noted -80.1%
inactive: [1]; 10 µM unless noted 40.3% | [2] 44% | [3]; 10 µM unless noted 28.8% | [7]; 10 µM unless noted 46.4% | [8]; 10 µM unless noted 32% | [13] 60.6% | [14]; 10 µM unless noted 13.1% | [15] 28.1% | [16] 99.7% | [17]; 10 µM unless noted 43% | [19] 61.7% | [20]; 10 µM unless noted 66.9%

COc1ccccc1/C=C\C(=O)c1ccccc1
active: [12]; 10 µM unless noted -13.3%
inactive: [1]; 10 µM unless noted 87.6% | [2] 85.2% | [3]; 10 µM unless noted 76.8% | [4]; 10 µM unless noted 44.1% | [5] 104% | [6]; 10 µM unless noted 77% | [7]; 10 µM unless noted 83.2% | [8]; 10 µM unless noted 101% | [9] 11% | [10]; 10 µM unless noted 58.1% | [11] 15.3% | [13] 75.8% | [14]; 10 µM unless noted 84% | [15] 81.2% | [16] 94.5% | [17]; 10 µM unless noted 64.4% | [18]; 10 µM unless noted 110% | [19] 86% | [20]; 10 µM unless noted 14.2%

CNc1ccc2c(c1)c1ccccc1n2C
inactive: [1]; 10 µM unless noted 103% | [2] 106% | [3]; 10 µM unless noted 102% | [4]; 10 µM unless noted 92.4% | [5] 97.9% | [6]; 10 µM unless noted 114% | [7]; 10 µM unless noted 98.9% | [8]; 10 µM unless noted 88.8% | [9] 109% | [10]; 10 µM unless noted 88.1% | [11] 93.9% | [12]; 10 µM unless noted 110% | [13] 100% | [14]; 10 µM unless noted 112% | [15] 108% | [16] 106% | [17]; 10 µM unless noted 109% | [19] 118% | [20]; 10 µM unless noted 102%

O=C1OCc2cccc3cccc1c23
inactive: [1]; 10 µM unless noted 123% | [2] 88.2% | [3]; 10 µM unless noted 101% | [4]; 10 µM unless noted 77% | [5] 101% | [6]; 10 µM unless noted 95.7% | [7]; 10 µM unless noted 102% | [8]; 10 µM unless noted 83.5% | [9] 94.5% | [10]; 10 µM unless noted 92.6% | [11] 93.1% | [12]; 10 µM unless noted 100% | [13] 101% | [14]; 10 µM unless noted 108% | [16] 112% | [17]; 10 µM unless noted 102% | [18]; 10 µM unless noted 110% | [19] 102% | [20]; 10 µM unless noted 108%

N#CC1C(=O)SC2c3ccccc3C(=O)c3ccccc3C12 (centres undefined)
inactive: [1]; 10 µM unless noted 98.5% | [2] 107% | [3]; 10 µM unless noted 101% | [4]; 10 µM unless noted 89.5% | [5] 99.5% | [6]; 10 µM unless noted 114% | [7]; 10 µM unless noted 88% | [8]; 10 µM unless noted 105% | [9] 95% | [10]; 10 µM unless noted 99.6% | [11] 90.1% | [12]; 10 µM unless noted 94.6% | [13] 99% | [15] 99.1% | [16] 98.2% | [17]; 10 µM unless noted 110% | [18]; 10 µM unless noted 109% | [19] 96.2% | [20]; 10 µM unless noted 104%

O=C1c2ccccc2C(=O)c2sc(Nc3ccc(Cl)cc3)nc21
active: [3]; 10 µM unless noted -80.3% | [6]; 10 µM unless noted -23.4% | [10]; 10 µM unless noted 6.68% | [11] 4.26% | [12]; 10 µM unless noted 7.64% | [14]; 10 µM unless noted -62.5% | [15] 1.65% | [18]; 10 µM unless noted -39.6%
inactive: [1]; 10 µM unless noted 35.9% | [2] 53.6% | [4]; 10 µM unless noted 21.7% | [5] 174% | [7]; 10 µM unless noted 75% | [8]; 10 µM unless noted 87.3% | [9] 13.1% | [13] 10.6% | [16] 100% | [17]; 10 µM unless noted 34.8% | [20]; 10 µM unless noted 16.8%

O=[N+]([O-])c1ccc2c(N=Nc3ccc4ccccc4c3O)c(O)cc(S(=O)(=O)O)c2c1
inactive: [1]; 10 µM unless noted 102% | [2] 95.2% | [3]; 10 µM unless noted 99.4% | [4]; 10 µM unless noted 62.6% | [5] 91.6% | [6]; 10 µM unless noted 78.7% | [7]; 10 µM unless noted 60.1% | [8]; 10 µM unless noted 108% | [9] 63.6% | [10]; 10 µM unless noted 91.7% | [11] 90.3% | [12]; 10 µM unless noted 96.8% | [13] 70.5% | [14]; 10 µM unless noted 106% | [15] 63% | [16] 90% | [17]; 10 µM unless noted 61.7% | [18]; 10 µM unless noted 41.4% | [19] 105% | [20]; 10 µM unless noted 86.1%

Cc1c2ccccc2c(C)c2c1ccc1ccccc12
inactive: [1]; 10 µM unless noted 98.6% | [2] 88.7% | [3]; 10 µM unless noted 94.3% | [4]; 10 µM unless noted 80.3% | [5] 111% | [6]; 10 µM unless noted 97.2% | [7]; 10 µM unless noted 89% | [8]; 10 µM unless noted 81.1% | [9] 88.9% | [10]; 10 µM unless noted 71.1% | [11] 63.8% | [12]; 10 µM unless noted 84.3% | [13] 98.8% | [14]; 10 µM unless noted 95.6% | [15] 89.9% | [16] 99.4% | [17]; 10 µM unless noted 81% | [19] 98% | [20]; 10 µM unless noted 106%

O=[N+]([O-])c1ccc(N=Nc2ccc(O)cc2O)cc1
inactive: [1]; 10 µM unless noted 43.1% | [2] 58.8% | [3]; 10 µM unless noted 67.2% | [4]; 10 µM unless noted 58.5% | [5] 77.9% | [6]; 10 µM unless noted 55.5% | [7]; 10 µM unless noted 56% | [8]; 10 µM unless noted 13.8% | [9] 33.2% | [10]; 10 µM unless noted 36.7% | [11] 16.6% | [12]; 10 µM unless noted 43% | [13] 61.9% | [14]; 10 µM unless noted 107% | [15] 48.4% | [16] 87% | [17]; 10 µM unless noted 76.5% | [18]; 10 µM unless noted 54.8% | [20]; 10 µM unless noted 52.6%
